Results from PubChem BioAssay.
Values joined by “and” are separate entries in the source; they are usually repeats but may differ in a detail not shown here. Equal values may be shown once.

Experiment: viability loss with induced miR-34 in A549 – imaging, A549 dox-inducible miR-34, nuclei and caspase counts, primary screen (AID 1347080); note: test concentration not given here
Settings: A549 miR-34 inducible, Hoechst nuclei count, 48 h; measured here: relative caspase fold change +Dox/-Dox

| Compound | fold change |
| --- | --- |
| C[C@H](N)Cc1cccc(C(F)(F)F)c1 | 1.01 |
| CCCCC/C=C\C/C=C\CCCCCCCC(=O)NCCO | 1.07 and 1.16 |
| C=CCN1C[C@@H](C)N([C@H](c2ccc(C(=O)N(CC)CC)cc2)c2cccc(OC)c2)C[C@@H]1C | 1.18 |
| N#CC(=Cc1ccc(O)c(O)c1)C(N)=S | 1.34 |
| N[C@@]1(C(=O)O)CC[C@@H](C(=O)O)C1 | 2.1 |
| CCCC[C@H]1C(=O)O[C@H](C)[C@H](NC(=O)c2cccc(NC=O)c2OC)C(=O)O[C@@H](C)[C@@H]1OC(=O)CC(C)C | 0.897 |
| CCNC(=O)[C@H]1O[C@@H](n2cnc3c(N)ncnc32)C(O)[C@H]1O (stereo not given in full) | 1.36 |
| CCCCC/C=C\C/C=C\C/C=C\CCCCCCC(=O)NCCO | 1.55 and 0.675 |
| CCCCCCCCCCCCCCCCOC[C@@H](COP(=O)([O-])OCC[N+](C)(C)C)OC(C)=O | 0.996 |
| O=C(NC1CN2CCC1CC2)c1cc2ccoc2cn1 (stereo not given) | 1.41 |
| C[C@@H]1O[C@H](C[N+](C)(C)C)C[C@H]1O | 1.87 |
| COC[C@H]([C@@H](O)[C@@H](O)C(=O)NCC[C@@H](C)c1nc(/C=C/C[C@H]2OC3(C[C@H](O)[C@H]2C)OC([C@@H](C[C@@H](O)[C@@H](C)[C@@H](O)[C@@H](C)/C=C(C)/C(C)=C/C=C/C(C)=C\C#N)OC)[C@@H](OP(=O)(O)O)C3(C)C)co1)N(C)C (stereo not given in full) | 1.44 |
| CCCCC[C@@H](/C=C/C=C\CCCCCCCC(=O)O)OO | 1.1 |
| C=CCN1CCC23c4c5ccc(O)c4O[C@H]2C(=O)CC[C@@]3(O)C1C5 (stereo not given in full) | 1.06 |
| CCCCC/C=C\C/C=C\C/C=C\C/C=C\CCCC(=O)NCCO | 0.958 and 0.763 |
| CC(C)(O)[C@H]1O[C@H]2CC[C@@]3(C)[C@@](O)(CC[C@H]4Cc5c([nH]c6ccccc56)[C@@]43C)C2=CC1=O | 1.67 |
| CCCCC/C=C\C[C@@H](/C=C/C=C\C/C=C\CCCC(=O)O)OO | 1.25 |
| N#CC(C#N)=Cc1ccc(O)cc1 | 1.22 |
| CCCCC/C=C\C/C=C\C/C=C\C=C\[C@H](CCCC(=O)O)OO | 1.08 |
| CC(N)c1cccc(Cl)c1Cl (stereo not given) | 0.961 |

| Compound | fold change |
| --- | --- |
| CN1CCC[C@@H]1Cc1c[nH]c2ccc(Nc3ncccc3[N+](=O)[O-])cc12 | 1.84 |
| Oc1ccc2c3c1O[C@H]1c4[nH]c5ccccc5c4C[C@@]4(O)C(C2)N(CC2CC2)CCC314 (stereo not given in full) | 1.69 |
| COc1cc(C(O)CN)ccc1O (stereo not given) | 2.66 |
| C[C@@H]1O[C@@H](O[C@H]2C[C@@H](O)[C@]3(CO)[C@@H]4C(CC[C@]3(O)C2)[C@@]2(O)CC[C@H](C3COC(=O)C3)[C@@]2(C)C[C@H]4O)[C@H](O)[C@H](O)[C@H]1O (stereo not given in full) | 1.72 |
| CN1CC[C@@]2(C)c3cc(OC(=O)Nc4ccccc4)ccc3N(C)[C@@H]12 | 1.22 |
| CCCCCC1OC1C/C=C\CCCCCCCC(=O)O (stereo not given) | 1.2 |
| c1ccc2cc(CC3=NCCN3)ccc2c1 | 1.69 |
| CC(C)(C)OC(=O)NC1[C@H]2CNC[C@@H]12 (stereo not given in full) | 1.39 |
| NC1CC1c1ccccc1 (stereo not given) | 1.3 and 1.48 |
| NC(CCP(=O)(O)O)C(=O)O (stereo not given) | 2.08 |
| CCCCC/C=C\C/C=C\C/C=C\C/C=C\CCCC(N)=O | 1.34 and 1.46 |
| CCCCC[C@@H](/C=C/C=C\C/C=C\C/C=C\CCCC(=O)O)OO | 0.92 |
| COc1ccc2c(c1)C13CCCCC1C(C2)N(C)CC3 (stereo not given) | 1.15 |
| C=CCN1CC[C@]23CCCCC2[C@H]1Cc1ccc(O)cc13 (stereo not given in full) | 0.636 |
| CCCCC/C=C\C=C\[C@H](CCCCCCCC(=O)O)OO | 1.23 |
| O=C1CC[C@@]2(O)C3Cc4ccc(O)c5c4C2(CCN3CC2CC2)[C@H]1O5 (stereo not given in full) | 1.19 |
| NC(CP(=O)(O)O)C(=O)O (stereo not given) | 2.04 |
| C[C@]12Cc3cn4c(nc3C=C1CCC1C2CC[C@@]2(C)[C@H]1CC[C@@]2(O)C#N)nc1ccccc14 (stereo not given in full) | 0.934 |
| CCCCCCCCCCCCCC(=O)O[C@@H]1[C@@H](C)[C@@]2(O)[C@@H](C=C(CO)C[C@@]3(O)C(=O)C(C)=C[C@@H]23)C2C(C)(C)[C@@]21OC(C)=O (stereo not given in full) | 1.62 |
| CCCCC/C=C\C/C=C\C/C=C\C/C=C\CCCCCC(=O)NCCO | 1.64 and 1.22 |
